Laboratory results reported in PubChem BioAssay (NCATS).
Inconclusive results are not listed. Activity calls are given as the source filed them. The call rests on the fitted dose curve; in most records, active means well fitted inhibition curve with a large enough effect; inconclusive means small, poorly fitted or top-dose-only effect; inactive means flat fitted curve, though single readings scatter.

Assay: qHTS drug screen for cell cycle checkpoint inhibitors in PARPi-resistant BRCA-mutant ovarian cancer cell lines. (AID 1963452)
Conditions: PEO1/OlaR viability, CellTiter-Glo luminescence, 96 h; measured here: PEO1 parental Z-AUC; stronger effect = lower value
In short: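 PEO1, PEO4 and PEO1/OlaR ovarian cancer cells, 600 per well, exposed 96 h at 37C to a dilution series. Viability read by CellTiter-Glo luminescence, normalized to DMSO and empty wells; activity summarized as Z-AUC.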

SMILES	Z-AUC
C=Cc1cc(O)cc2nc(-c3ccc(O)c(F)c3)oc12	0.836
O=C(O)c1cnn(-c2nc3cc(OC(F)(F)F)c(Cl)cc3[nH]2)c1	-0.102
COc1cc2c(cc1O)CCN[C@]21CS[C@@H]2c3c(OC(C)=O)c(C)c4c(c3[C@H](COC1=O)N1[C@@H]2[C@H]2c3c(cc(C)c(OC)c3O)C[C@@H]([C@@H]1O)N2C)OCO4	-2.17

Same assay, conditions: PEO1/OlaR viability, CellTiter-Glo luminescence, 96 h; measured here: PEO4 Z-AUC; stronger effect = lower value

SMILES	Z-AUC
C=Cc1cc(O)cc2nc(-c3ccc(O)c(F)c3)oc12	0.548
O=C(O)c1cnn(-c2nc3cc(OC(F)(F)F)c(Cl)cc3[nH]2)c1	-0.0473
COc1cc2c(cc1O)CCN[C@]21CS[C@@H]2c3c(OC(C)=O)c(C)c4c(c3[C@H](COC1=O)N1[C@@H]2[C@H]2c3c(cc(C)c(OC)c3O)C[C@@H]([C@@H]1O)N2C)OCO4	-1.65

Assay: qHTS profiling for inhibitors of Plasmodium falciparum proliferation (AID 504749); further: nearly all actives have a fitted effect of over 60% in size; further: potency means the concentration at half of the fitted maximal effect;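 on activity, negative = inhibition: 0% = DMSO vehicle and full inhibition = artemisinin control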
Conditions: P. falciparum in erythrocytes, SYBR Green DNA, 72 h; at 28.7 µM (top of the series); parasite line A
In short: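 In a 72 h erythrocytic culture (37 C, humidified, 5% CO2) at 2.5% hematocrit and 0.3% starting parasitemia, compounds were tested; SYBR Green I in detergent lysis buffer stained parasite DNA overnight.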

SMILES	activity, negative = inhibition
O=C(O)c1cc(=O)c2c3nc4ccccc4oc-3cc(=O)c2[nH]1	-19% (inactive)
CCCCCCCC/C=C\CCCCCCCC(=O)O	12.9% (inactive)
Cc1c(C)c2c(c(C)c1O)CC[C@@](C)(CCC[C@H](C)CCC[C@H](C)CCCC(C)C)O2	-10.2% (inactive)
O=S(=O)(O)c1ccc2c(N=Nc3ccc(S(=O)(=O)O)c4ccccc34)c(O)c(S(=O)(=O)O)cc2c1	-19.8% (inactive)
CC(NNC(=O)c1ccccc1)c1ccccc1 (stereo not drawn)	2.16% (inactive)
C[C@]12CCC(=O)C=C1CC[C@@H]1[C@@H]2[C@@H](O)C[C@@]2(C)[C@H]1CC[C@]2(O)C(=O)COP(=O)(O)O	1.99% (inactive)
Oc1cc(O)c2c(c1)OC(c1ccc(O)c(O)c1)C(O)C2 (stereo not drawn)	-12.6% (inactive)
CC(C)=O	-12.1% (inactive)
O=C1CSC2(CCN(CCCN3c4ccccc4Sc4ccc(Cl)cc43)CC2)N1	-17.8% (inactive)

Same assay, conditions: P. falciparum in erythrocytes, SYBR Green DNA, 72 h; at 28.7 µM (top of the series); parasite line B

SMILES	activity, negative = inhibition
O=C(O)c1cc(=O)c2c3nc4ccccc4oc-3cc(=O)c2[nH]1	-11.6% (inactive)
Cc1c(C)c2c(c(C)c1O)CC[C@@](C)(CCC[C@H](C)CCC[C@H](C)CCCC(C)C)O2	-2.69% (inactive)
O=S(=O)(O)c1ccc2c(N=Nc3ccc(S(=O)(=O)O)c4ccccc34)c(O)c(S(=O)(=O)O)cc2c1	-30% (inactive)
CCOc1ccc(N=Nc2ccc(N)cc2N)cc1	14.7% (inactive)
CC(NNC(=O)c1ccccc1)c1ccccc1 (stereo not drawn)	14.7% (inactive)
Cc1c(C)c2c(c(C)c1O)CC[C@@](C)(CCC[C@@H](C)CCC[C@@H](C)CCCC(C)C)O2	18% (inactive)
C[C@]12CCC(=O)C=C1CC[C@@H]1[C@@H]2[C@@H](O)C[C@@]2(C)[C@H]1CC[C@]2(O)C(=O)COP(=O)(O)O	-7.41% (inactive)
Oc1cc(O)c2c(c1)OC(c1ccc(O)c(O)c1)C(O)C2 (stereo not drawn)	-13.8% (inactive)
O=C1CSC2(CCN(CCCN3c4ccccc4Sc4ccc(Cl)cc43)CC2)N1	-28.1% (inactive)

Same assay, conditions: P. falciparum in erythrocytes, SYBR Green DNA, 72 h; parasite line A

SMILES	Potency
CC[C@@]1(O)C(=O)OCc2c1cc1n(c2=O)Cc2cc3c([N+](=O)[O-])cccc3nc2-1	4.47 µM (active)
CCOC(=O)C1=C(C)NC(C)=C(C(=O)OCC)C1c1ccccc1C=CC(=O)OC(C)(C)C	11.2 µM (active)
CCCCCCOc1ccc(C(=N)N(CCCC)CCCC)c2ccccc12	7.08 µM (active)
O=C(Nc1ccc(Br)cc1)c1cc(Br)c(Br)s1	10 µM (active)
